Assay results published in PubChem BioAssay.
The source made the active and inactive calls. Unless noted, how the calls were made is not given here.

What was measured:
[1] = compounds binding Alexa647 anti-His antibody – biochemical, small-molecule microarray, 635 nm fluorescence, artefact control for SMM control protein annotation, primary screen (AID 1128); conditions: higher = more signal;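 further: score merges feature fluorescence with signal-to-noise for each printed compound spot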
[2] = test system: Human papillomavirus type 1a E7 protein (residues 1-88); test: HPV1a E7 small-molecule binders, primary screen, biochemical, small-molecule microarray, residues 1-88, 635 nm (AID 1129); conditions: small-molecule microarray binding, fluorescence 635 nm; higher = more signal
[3] = biological target: Focal adhesion kinase 1 (Homo sapiens) (UniProt Q05397); test: PTK2 protein binding on printed compound slides – biochemical, small-molecule microarray, 635/667 nm fluorescence, BSA, DTT, primary screen (AID 1130); conditions: 635 nm fluorescence, higher = more signal;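 further: composite of spot emission at 667 nm and signal to noise over triplicate slides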
[4] = test system: Fibrinogen (Alexa647-labelled); test: Alexa647-fibrinogen binding to printed small molecules – biochemical, small-molecule microarray, 635/667 nm fluorescence, artefact control for SMM control-protein annotation, profiling panel (AID 1131); conditions: fibrinogen-A647 binding fluorescence, higher = more signal;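 further: z-score merges 667 nm fluorescence with per-spot signal-to-noise over triplicate slides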
[5] = biological target: Follistatin (Homo sapiens) (UniProt P19883); test: FST protein binding to printed compounds – biochemical, small-molecule microarray, 635/667 nm fluorescence, primary screen (AID 1132); conditions: 635 nm fluorescence, higher = more signal
[6] = biological target: Fibroblast growth factor 2 (Homo sapiens) (UniProt P09038); test: basic fibroblast growth factor binding to printed compounds – biochemical, small-molecule microarray, 635/667 nm fluorescence, primary screen (AID 1133); conditions: FGF2, fluorescence 635/667, higher = more signal
[7] = JC-1 mitochondrial potential readout, lung cancer cells – cell-based, A549, JC-1 fluorescence, basal, 24 h, 100 nL, profiling panel (AID 1138); conditions: higher = more signal;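 further: A549 lung adenocarcinoma cells under basal conditions with no added stimulus; test concentration not given here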
[8] = test system: Lefty1; test: Lefty1 protein binding to printed compounds – biochemical, small-molecule microarray, 635/667 nm fluorescence, primary screen (AID 1139); conditions: fluorescence 635/667, higher = more signal
[9] = test system: wheat germ agglutinin (Triticum aestivum), Alexa647-labelled; test: Alexa647-WGA lectin binding to printed small molecules – biochemical, small-molecule microarray, 635/667 nm fluorescence, artefact control for SMM control-protein annotation, profiling panel (AID 1140); conditions: WGA-A647 binding, 635 nm fluorescence, higher = more signal;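 further: score merges 667 nm feature emission with signal to noise over triplicate slides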
[10] = biological target: Luciferin 4-monooxygenase (Photinus pyralis) (UniProt P08659); test: inhibition of purified Photinus pyralis luciferase – biochemical, luminescence, purified enzyme, 2006 set, primary screen (AID 1141); conditions: purified firefly luciferase, SteadyGlo luminescence, 30 min; higher = more signal, called active from +8 up or from −8 down;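 further: cell-free assay with purified firefly luciferase at 100 ng per well in PBS; test concentration not given here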
[11] = test system: Wnt5a (protein binding on small-molecule microarray); test: small molecules binding Wnt5a protein – biophysical, small-molecule microarray, 635/667 nm fluorescence, primary screen (AID 1142); conditions: 635 nm fluorescence, higher = more signal;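 further: fluorescence read at 667 nm with signal to noise per printed feature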
[12] = ATP-based viability of Huh7 replicon cells – cell-based, CellTiter-Glo luminescence, basal, 48 h, cytotoxicity control for HCV replication inhibitor project, primary screen (AID 1143); conditions: higher = more signal, called active from +8 up or from −8 down;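 further: Huh7 hepatoma cells carrying a hepatitis C replication reporter with no stimulus; test concentration not given here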
[13] = Pseudomonas biofilm growth suppression – PAO1 strain, BacTiter-Glo luminescence, LB-PBS, primary screen (AID 1144); conditions: P. aeruginosa PAO1 biofilm, 12 h, higher = more signal
[14] = basal CRE-LacZ reporter activity in PC12 – cell-based, unstimulated, primary screen (AID 1145); conditions: no forskolin, luminescence, 4.5 h, higher = more signal, called active from +8 up or from −8 down
[15] = forskolin-driven CRE-LacZ activity in PC12 – cell-based, CRE-LacZ reporter, forskolin-stimulated, primary screen (AID 1146); conditions: luminescence, 4.5 h, higher = more signal, called active from +8 up or from −8 down;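 further: PC12 cells with 6xCRE LacZ reporter stimulated by forskolin 10 µM; beta-galactosidase reporter signal reflecting CREB driven transcription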
[16] = biological target: Streptavidin (Streptomyces avidinii) (UniProt P22629); test: compounds binding control protein streptavidin – biophysical, small-molecule microarray, 635/667 nm fluorescence, artefact control for SMM compound annotation, primary screen (AID 1147); conditions: higher = more signal;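 further: signal reflects streptavidin binding to arrayed compounds as a control protein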
[17] = probe aInhba binding on compound microarray – biochemical, small-molecule microarray, 635/667 nm fluorescence, primary screen (AID 1148); conditions: higher = more signal;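 further: score merges 667nm spot fluorescence with signal-to-noise for antibody binding to printed compounds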
[18] = biological target: Torsin-1A (Homo sapiens) (UniProt O14656); test: TOR1A wild-type binding on microarray – cell lysate, small-molecule microarray, lysate, 635/667 nm, primary screen (AID 1149); conditions: COS7 hTOR1A-WT lysate, 635 nm fluorescence, higher = more signal
[19] = biological target: Torsin-1A (Homo sapiens) (UniProt O14656); test: torsin A mutant lysate binding on microarrays – cell lysate, small-molecule microarray, COS7 lysate, 635/667 nm fluorescence, primary screen (AID 1150); conditions: COS7 hTOR1A mutant lysate, 635 nm fluorescence, higher = more signal;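 further: score pools 667 nm emission and signal to noise measuring lysate protein binding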
[20] = test system: Sonic hedgehog protein (Shh); test: Sonic hedgehog microarray binding compounds – biochemical, small-molecule microarray, 635/667 nm fluorescence, primary screen (AID 1151); conditions: 635 nm fluorescence, higher = more signal;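 further: Shh protein binding to compounds spotted on small-molecule microarray slides; score combines spot fluorescence intensity with signal-to-noise across triplicate slides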

Sequence of Focal adhesion kinase 1 (Homo sapiens) (Q05397 whole entry, looked up): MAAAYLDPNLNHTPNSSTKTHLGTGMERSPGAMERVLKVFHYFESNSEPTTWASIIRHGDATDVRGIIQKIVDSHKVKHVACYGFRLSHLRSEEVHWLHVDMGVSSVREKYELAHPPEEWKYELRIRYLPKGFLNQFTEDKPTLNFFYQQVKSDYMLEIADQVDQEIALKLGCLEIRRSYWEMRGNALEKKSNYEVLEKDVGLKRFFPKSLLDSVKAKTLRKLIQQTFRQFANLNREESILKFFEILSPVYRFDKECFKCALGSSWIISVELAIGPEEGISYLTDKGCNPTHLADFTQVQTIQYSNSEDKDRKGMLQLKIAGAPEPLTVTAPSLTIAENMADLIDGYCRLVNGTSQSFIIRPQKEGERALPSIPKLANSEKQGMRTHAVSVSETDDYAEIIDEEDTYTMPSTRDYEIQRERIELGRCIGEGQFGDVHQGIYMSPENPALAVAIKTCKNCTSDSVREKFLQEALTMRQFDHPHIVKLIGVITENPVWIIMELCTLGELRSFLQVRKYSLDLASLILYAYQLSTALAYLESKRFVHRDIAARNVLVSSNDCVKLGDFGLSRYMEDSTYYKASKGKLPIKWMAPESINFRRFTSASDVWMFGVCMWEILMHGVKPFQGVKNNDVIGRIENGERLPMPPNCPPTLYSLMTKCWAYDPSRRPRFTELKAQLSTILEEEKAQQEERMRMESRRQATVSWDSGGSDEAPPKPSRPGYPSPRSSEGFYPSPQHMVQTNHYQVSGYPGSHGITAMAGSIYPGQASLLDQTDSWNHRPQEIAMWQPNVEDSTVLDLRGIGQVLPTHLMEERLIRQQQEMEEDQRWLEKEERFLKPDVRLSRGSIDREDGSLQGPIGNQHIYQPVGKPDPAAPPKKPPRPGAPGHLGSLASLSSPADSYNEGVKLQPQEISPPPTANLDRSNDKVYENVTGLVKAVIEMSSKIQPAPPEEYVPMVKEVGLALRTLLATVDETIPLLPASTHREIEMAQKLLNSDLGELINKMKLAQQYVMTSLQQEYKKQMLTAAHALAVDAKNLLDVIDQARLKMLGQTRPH
Sequence of Streptavidin (Streptomyces avidinii) (P22629 whole entry, looked up): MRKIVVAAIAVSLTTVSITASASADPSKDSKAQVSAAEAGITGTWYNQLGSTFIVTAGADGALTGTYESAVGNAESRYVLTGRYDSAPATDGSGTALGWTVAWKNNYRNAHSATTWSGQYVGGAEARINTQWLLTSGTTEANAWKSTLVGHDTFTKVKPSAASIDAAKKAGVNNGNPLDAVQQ
Sequence of Luciferin 4-monooxygenase (Photinus pyralis) (P08659 whole entry, looked up): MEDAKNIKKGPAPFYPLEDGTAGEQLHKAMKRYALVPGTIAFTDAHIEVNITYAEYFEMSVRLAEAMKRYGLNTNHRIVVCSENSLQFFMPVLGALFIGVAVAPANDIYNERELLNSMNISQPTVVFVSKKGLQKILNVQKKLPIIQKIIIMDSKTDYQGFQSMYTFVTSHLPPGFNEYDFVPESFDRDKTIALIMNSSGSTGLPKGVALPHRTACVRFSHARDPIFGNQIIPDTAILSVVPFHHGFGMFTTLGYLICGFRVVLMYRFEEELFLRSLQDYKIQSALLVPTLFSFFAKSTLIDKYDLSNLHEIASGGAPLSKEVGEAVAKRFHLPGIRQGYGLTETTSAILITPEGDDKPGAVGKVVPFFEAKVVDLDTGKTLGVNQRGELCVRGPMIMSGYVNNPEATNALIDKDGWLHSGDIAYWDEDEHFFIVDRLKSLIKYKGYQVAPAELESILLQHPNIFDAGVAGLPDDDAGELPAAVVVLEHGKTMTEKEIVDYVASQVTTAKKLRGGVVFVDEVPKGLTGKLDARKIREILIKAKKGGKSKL
Sequence of Fibroblast growth factor 2 (Homo sapiens) (P09038 whole entry, looked up): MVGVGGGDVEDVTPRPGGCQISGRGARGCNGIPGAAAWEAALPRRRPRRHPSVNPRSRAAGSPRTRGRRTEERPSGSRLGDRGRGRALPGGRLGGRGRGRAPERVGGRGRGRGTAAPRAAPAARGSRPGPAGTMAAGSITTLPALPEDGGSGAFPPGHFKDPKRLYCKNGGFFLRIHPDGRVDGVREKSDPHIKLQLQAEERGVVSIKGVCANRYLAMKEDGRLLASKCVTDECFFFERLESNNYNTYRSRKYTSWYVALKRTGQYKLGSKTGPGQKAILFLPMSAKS
Sequence of Follistatin (Homo sapiens) (P19883 whole entry, looked up): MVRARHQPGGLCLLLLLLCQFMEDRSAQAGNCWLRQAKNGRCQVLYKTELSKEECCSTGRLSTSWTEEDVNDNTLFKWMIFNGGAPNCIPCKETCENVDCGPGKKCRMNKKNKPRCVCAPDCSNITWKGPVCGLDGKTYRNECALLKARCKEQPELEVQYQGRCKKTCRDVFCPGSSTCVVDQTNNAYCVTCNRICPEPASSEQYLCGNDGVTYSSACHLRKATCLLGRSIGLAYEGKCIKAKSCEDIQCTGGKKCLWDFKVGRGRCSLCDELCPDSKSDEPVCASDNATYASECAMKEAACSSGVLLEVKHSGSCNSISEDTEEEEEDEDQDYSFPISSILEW
Sequence of Torsin-1A (Homo sapiens) (O14656 whole entry, looked up): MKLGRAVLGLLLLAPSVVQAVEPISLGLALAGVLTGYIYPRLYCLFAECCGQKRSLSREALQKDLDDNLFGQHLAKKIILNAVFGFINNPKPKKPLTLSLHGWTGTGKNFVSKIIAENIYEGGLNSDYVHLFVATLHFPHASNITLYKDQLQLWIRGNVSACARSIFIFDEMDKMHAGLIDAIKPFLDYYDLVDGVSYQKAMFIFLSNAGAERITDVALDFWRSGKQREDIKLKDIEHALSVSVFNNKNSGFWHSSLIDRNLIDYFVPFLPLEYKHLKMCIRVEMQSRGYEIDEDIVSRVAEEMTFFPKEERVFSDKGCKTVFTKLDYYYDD

Row | Compound | composite z-score [1] | composite z-score [2] | composite z-score [3] | composite z-score [4] | composite z-score [5] | composite z-score [6] | z-score [7] | composite z-score [8] | composite z-score [9] | z-score [10] | composite z-score [11] | z-score [12] | z-score [13] | z-score [14] | z-score [15] | composite z-score [16] | composite z-score [17] | composite z-score [18] | composite z-score [19] | composite z-score [20]
1 | Cn1c2c(c3ccccc31)C(=O)C1NC2C=CC1(C)C(=O)OCc1ccccc1 (stereo not given) | 0.262 | 0.291 | 0.0584 | 0.351 | -2.07 | -2.05 | -0.591 | -1.82 | 0.757 | 1.15 (inactive) | -0.348 | -0.171 (inactive) | 0.908 (inactive) | 1.39 (inactive) | 0.716 (inactive) | 0.298 | 0.0442 | -0.327 | 0.285 | -0.699
2 | O=C1OCC=C[C@H]2OC34C=CCN(c5ccc(Cl)cc5)C(=O)[C@H]3N(CCCO)C(=O)[C@@H]4[C@@H]12 (stereo not given in full) | -0.562 | -0.799 | 0.29 | -1.02 | -0.706 | -0.708 | -0.353 | -0.672 | -0.748 | -0.429 (inactive) | -0.329 | -2.14 (inactive) | -0.288 (inactive) | 1.28 (inactive) | 0.245 (inactive) | -1.47 | -0.15 | 0.626 | -2.06 | -0.629
3 | NC(=O)NCC#Cc1ccc2c(c1)[C@]1(C(=O)N2)[C@H](C(=O)NC[C@H](O)c2ccccc2)[C@H]2C(=O)O[C@H](c3ccccc3)[C@H](c3ccccc3)N2[C@@H]1c1ccccc1OCCO | 0.441 | 1.18 | 0.32 | 0.946 | 1.05 | 0.54 | -1.17 | 0.28 | 0.25 | 0.649 (inactive) | -0.0335 | -4.25 (inactive) | -1.09 (inactive) | -0.0246 (inactive) | -0.304 (inactive) | -0.0692 | 0.0471 | -1.05 | 0.92 | 1.82
4 | O=C1OCCC=C[C@H]2OC34C=CCN(c5ccc6ccccc6c5)C(=O)[C@H]3N(CCCCCCO)C(=O)[C@@H]4C12 (stereo not given in full) | -0.365 | -0.992 | -0.0504 | -0.771 | -0.761 | -0.97 | 1.48 | -0.61 | -0.451 | -1.2 (inactive) | -0.315 | -0.211 (inactive) | -0.0556 (inactive) | 0.0605 (inactive) | 0.771 (inactive) | -1.1 | -0.179 | 2.39 | 2.75 | -0.305
5 | O=C1C[C@@](C(=O)O)(c2ccc([N+](=O)[O-])cc2)[C@@H](c2ccc(CO)cc2I)N1C1CCCCC1 | 0.806 | 0.796 | 0.113 | 0.873 | 0.539 | 0.293 | -0.706 | 0.471 | 0.832 | -0.411 (inactive) | 0.45 | -4.77 (inactive) | -2.27 (inactive) | -0.619 (inactive) | -0.598 (inactive) | 0.988 | 0.0905 | -0.757 | 0.206 | -0.196
6 | CC(C)NC(=O)[C@@H]1c2ccccc2C(=O)N(C2CCCCC2)[C@H]1c1ccc(CO)cc1 | 2.71 | 1.15 | 0.517 | 0.137 | 0.449 | 0.525 | 0.483 | -0.161 | 0.577 | 0.202 (inactive) | 0.242 | -1.17 (inactive) | 0.0353 (inactive) | -0.529 (inactive) | -0.579 (inactive) | -0.148 | 0.152 | 0.13 | -0.28 | 0.0045
7 | O=C(N1CCCCC1)[C@]1(CCS(=O)(=O)c2ccccc2)N=C(c2ccc(OCCCO)cc2)O[C@@H]1c1ccccc1 | 3.05 | 1.22 | 1.29 | 0.949 | 1.18 | 0.619 | -0.913 | 0.211 | 1.31 | -0.149 (inactive) | 0.497 | -5.48 (inactive) | 0.13 (inactive) | 1.16 (inactive) | -0.526 (inactive) | 0.721 | 0.461 | 0.608 | 0.885 | 0.624
8 | CO[C@H]1O[C@H](CO)[C@@H](OC(=O)Nc2cccc(F)c2)[C@H](OC(=O)Nc2ccccc2-c2ccccc2)[C@@H]1OC(=O)Nc1ccccc1-c1ccccc1 | 1.61 | 1.25 | 0.797 | 1 | 1.09 | 0.205 | -1.16 | 0.102 | 1.11 | 0.923 (inactive) | 0.21 | -5.49 (inactive) | -0.579 (inactive) | 0.306 (inactive) | 0.0811 (inactive) | 1.88 | 0.212 | 0.838 | 0.886 | 0.667
9 | Cc1ccc(C(C)CC(O)C2C=CC3C(=O)NC(=O)C3N2Nc2ccccn2)o1 (stereo not given) | 1.17 | -0.722 | -0.121 | -0.633 | 0.709 | 0.243 | 0.839 | 0.643 | -0.0217 | -2.19 (inactive) | -0.0405 | 1.2 (inactive) | -1.31 (inactive) | -0.712 (inactive) | -0.364 (inactive) | -0.585 | 0.0797 | 0.81 | 0.282 | 0.452
10 | CCCCN1CC=CC23O[C@@H]4/C=C\CCCOC(=O)C4[C@H]2C(=O)N(C(C)CO)[C@@H]3C1=O (stereo not given in full) | -1.02 | -0.582 | -0.56 | 0.347 | -0.446 | -0.38 | 0.532 | -0.291 | -0.362 | -0.315 (inactive) | -0.286 | 0.33 (inactive) | -1.35 (inactive) | -0.907 (inactive) | -0.679 (inactive) | -0.559 | -0.05 | -0.534 | -0.804 | 0.732
